Data taken from PubChem BioAssay.
Active and inactive are the calls of the source.

Test system: not listed separately
Assay: CREB reporter modulators under forskolin, primary screen, cell-based, PC12, CRE-LacZ reporter, forskolin-stimulated (AID 1146);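 note: PC12 cells with 6xCRE LacZ reporter stimulated by forskolin 10 µM; beta-galactosidase reporter signal reflecting CREB driven transcription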
Settings: luminescence, 4.5 h, higher = more signal, called active from +8 up or from −8 down

| Compound | z-score |
| --- | --- |
| CC(C)CON=C1C[C@@H](O)[C@@H](O)[C@@H]2[C@@H]3C(=O)N(C[C@@H]4CCCO4)C(=O)[C@@H]3CC[C@@H]12 | 0.436 (inactive) |
| CC=CC1=C(CO)C(=O)[C@@H]2O[C@@H]2C1=O | 3.64 (inactive) |
| C[C@@H](c1ccccc1)N1C(=O)[C@H]2[C@H]3[C@H](O)[C@H](O)CC(=NOCc4ccccc4)[C@H]3CC[C@H]2C1=O | 0.0517 (inactive) |
| C[C@H](ON=C1[C@H]2CCn3c(=O)n(-c4ccccc4)c(=O)n3[C@H]2[C@H](O)[C@@H]2O[C@H]12)c1cn([C@H](CO)Cc2ccccc2)nn1 | 0.578 (inactive) |
| C[C@H]1COC(=O)[C@@H]2CCCN2C(=O)[C@@H](C)COC(=O)[C@H](Cc2ccccc2)NC1=O | 0.574 (inactive) |
| CCOC(=O)CCN1C(=O)[C@H]2[C@H]3[C@H](O)[C@H](O)CC(=NNC(=O)OCc4ccccc4)[C@@H]3CC[C@H]2C1=O | -0.244 (inactive) |
| CC(C)=CCCC(C)=CCON=C1C[C@@H](O)[C@@H](O)[C@@H]2[C@@H]3C(=O)N(c4cccc(Oc5ccccc5)c4)C(=O)[C@@H]3CC[C@@H]12 | 0.557 (inactive) |

Biological target: Streptavidin (Streptomyces avidinii) (UniProt P22629)
Sequence (P22629 whole entry, looked up): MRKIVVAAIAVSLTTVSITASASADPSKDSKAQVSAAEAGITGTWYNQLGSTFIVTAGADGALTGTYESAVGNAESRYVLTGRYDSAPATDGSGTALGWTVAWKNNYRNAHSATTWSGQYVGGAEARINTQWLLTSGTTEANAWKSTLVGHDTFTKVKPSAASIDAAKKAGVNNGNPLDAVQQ
Assay: streptavidin binders on small-molecule microarray, primary screen, artefact control for SMM compound annotation, biophysical, 635/667 nm fluorescence (AID 1147);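 note: signal reflects streptavidin binding to arrayed compounds as a control protein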
Settings: streptavidin binding, higher = more signal

| Compound | composite z-score |
| --- | --- |
| CCOC(=O)[C@H](Cc1ccccc1)NC(=O)CCC1CC(OC(=O)NCc2cccc3ccccc23)CC2(CCCC(COC(=O)NCCC(C)C)O2)O1 (stereo not given in full) | 1.8 |
| CC(C)CON=C1[C@H]2CCn3c(=O)n(Cc4cc5c(cc4Cl)OCO5)c(=O)n3[C@H]2[C@H](O)[C@@H]2O[C@H]12 | 1.49 |
| CC(CCC(=O)OC[C@H]1O[C@H](C#Cc2ccccc2)C=C[C@@H]1Oc1ccc(C)cc1)=NO[C@H](C)c1cn([C@H](CO)Cc2ccccc2)nn1 | 0.0184 |
| COc1ccc(COC(=O)NN=C2C[C@@H](O)[C@@H](O)[C@@H]3[C@@H]4C(=O)N(c5ccc(F)cc5F)C(=O)[C@@H]4CC[C@H]23)cc1 | 1.19 |
| C#CCCCON=C1[C@H]2CCn3c(=O)n(C)c(=O)n3[C@H]2[C@H](O)[C@@H]2O[C@H]12 | 0.38 |
| CC(C)=CCCC(C)=CCON=C1C[C@@H](O)[C@@H](O)[C@@H]2[C@@H]3C(=O)N(C(C)(C)C)C(=O)[C@@H]3CC[C@@H]12 | -0.125 |
| CCN1C(=O)[C@H]2[C@H]3[C@H](O)[C@H](O)CC(=O)[C@@H]3CC[C@H]2C1=O | 0.253 |
| O=C1CCCC=C1C(O)CCOC(c1ccccc1)(c1ccccc1)c1ccccc1 (stereo not given) | -0.328 |
| COC(=O)CC=C[C@@H](C)[C@@H](C=NOC[C@H]1O[C@H](c2ccccc2)C=C[C@@H]1Oc1ccc(OC)cc1)NS(=O)(=O)c1ccc(C)cc1 | -0.184 |
| CC(CCN1CCCc2nc(C)c(C)cc21)=NO[C@@H](C)c1cc(-c2c(C)cc(C)cc2C)no1 | 0.327 |
| CO[C@H](C1CCCCC1)[C@H](C)C=CCC(=O)OCCCc1ccccc1 | 0.203 |
| CC(C)=CCCC(C)=CCON=C1C[C@@H](O)[C@@H](O)[C@@H]2[C@@H]3C(=O)N(C[C@@H]4CCCO4)C(=O)[C@@H]3CC[C@H]12 | 0.707 |
| O=C1OCCC=C1C(O)CCc1ccccc1 (stereo not given) | 0.992 |
| COCOc1ccc(Br)cc1C(=O)[C@@H]1O[C@H]1c1cccc(OC)c1 | 0.015 |
| CC(C)=CCCC(C)=CCON=C1C[C@@H](O)[C@@H](O)[C@@H]2[C@@H]3C(=O)N(Cc4ccccc4)C(=O)[C@@H]3CC[C@H]12 | 0.0609 |
| COC(=O)[C@@H]1CC[C@H](C)[C@@H](c2ccc(C)cc2)N1C(=O)c1ccc(C=NOCC[C@@H]2C=C[C@H](OC(C)=O)[C@@H](COC(C)=O)O2)cc1 | 0.342 |
| CON=C1[C@H]2CCn3c(=O)n(-c4ccccc4)c(=O)n3[C@H]2[C@H](O)[C@@H]2O[C@H]12 | 0.0011 |
| CO[C@@H]1C=CCC(=O)N[C@@H](C)C(=O)OC[C@@H](OC)[C@H](C)CCCC(=O)OC[C@H]1C | 0.253 |
| O=C1C[C@@H](O)[C@@H](O)[C@@H]2[C@@H]3C(=O)N(C[C@@H]4CCCO4)C(=O)[C@@H]3CC[C@@H]12 | 0.622 |
| CON=C[C@@H](C)[C@H](OCc1ccccc1)C(C)C | -0.0087 |
| COC(=O)CC=C[C@@H](C)[C@@H]1C=C[C@H](O)[C@@H](CO)O1 | 0.89 |
| Cc1ccc(S(=O)(=O)n2c3ccccc3c3nnc(C(=O)c4ccccc4)nc32)cc1 | -0.237 |
| CC(C)CON=C1C[C@@H](O)[C@@H](O)[C@@H]2[C@@H]3C(=O)N(c4ccc(F)cc4F)C(=O)[C@@H]3CC[C@H]12 | 0.9 |
